According to PubChem BioAssay AID1159580 (chemical genetic matrix, 2015):
“And” between values parts separate entries of the source, which are not always exact repeats. Equal entries are not always repeated. The campaign covered roughly 5,500 compounds. About 2,000 (36%) were called active. Roughly 18% stayed inconclusive and do not appear here. Rule as the data show it: active = normalized growth mostly below about 0.91 (no sharp cut-off); inconclusive = no clear call, values can overlap the other calls; inactive = mostly above about 0.92. The list shows a part of the results.

Assay: chemical genetic growth profiling, strain panel (AID 1159580);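 also: tested at 20 µM; growth read once vehicle control cultures reached saturation at 30 °C; 1 = growth at the plate median or of vehicle wells; lower values mean less growth of the strain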
Conditions: S. cerevisiae deletion strains, growth OD

Measured: normalized growth

COC(=O)C[C@H]1C2(C)CC34OC5(C)O[C@@]6([C@H](OC)C(OC(=O)C(C)C)[C@]7(C)C(/C(=C(/OC)C(C)C)C(=O)O[C@H]7c7ccoc7)[C@@]6(O5)[C@H](OC)[C@@]3(OC)C2OC(C)=O)[C@]14C (stereo partly specified)
inactive: locus YAL013W, strain DEP1, active compounds read low 1.02 | locus YAL021C, strain ccr4, active compounds read low 1 | locus YAL026C, strain drs2, active compounds read low 0.994 | locus YAL030W, strain snc1, active compounds read low 0.984 | locus YBL061C, strain skt5, active compounds read low 0.962 | locus YBR009C, strain hhf1, active compounds read low 0.965 | locus YBR021W, strain FUR4, active compounds read low 1.02 | locus YBR023C, strain chs3, active compounds read low 0.994 | locus YBR171W, strain sec66, active compounds read low 0.989 | locus YBR229C, strain ROT2, active compounds read low 1.01 | locus YBR231C, strain swc5, active compounds read low 0.979 | locus YBR279W, strain paf1, active compounds read low 0.985 | locus YCL011C, strain gbp2, active compounds read low 0.975 | locus YCL016C, strain dcc1, active compounds read low 0.976 | locus YCL029C, strain bik1, active compounds read low 1.03 | locus YCL069W, strain vba3, active compounds read low 0.983 | locus YCR088W, strain abp1, active compounds read low 0.989 | locus YDL005C, strain med2, active compounds read low 0.972 | locus YDL035C, strain GPR1, active compounds read low 1.03 | locus YDL040C, strain nat1, active compounds read low 0.984 | locus YDL074C, strain BRE1, active compounds read low 1.04 | locus YDL101C, strain DUN1, active compounds read low 1.02 | locus YDL134C, strain PPH21, active compounds read low 1.01 | locus YDL185W, strain tfp1, active compounds read low 1.02 | locus YDL192W, strain arf1, active compounds read low 1.03 | locus YDR001C, strain nth1, active compounds read low 0.974 | locus YDR069C, strain doa4, active compounds read low 0.96 | locus YDR101C, strain arx1, active compounds read low 1.02 | locus YDR137W, strain rgp1, active compounds read low 0.95 | locus YDR159W, strain sac3, active compounds read low 1 | locus YDR162C, strain NBP2, active compounds read low 1.02 | locus YDR195W, strain ref2 0.986 | locus YDR297W, strain sur2, active compounds read low 0.967 | locus YDR318W, strain mcm21, active compounds read low 1.03 | locus YDR334W, strain swr1, active compounds read low 0.965 | locus YDR335W, strain msn5, active compounds read low 0.97 | locus YDR388W, active compounds read low 1.02 | locus YDR392W, strain spt3, active compounds read low 0.992 | locus YDR502C, strain sam2, active compounds read low 1 | locus YEL003W, strain gim4, active compounds read low 0.976 | locus YEL037C, strain rad23, active compounds read low 0.99 | locus YEL061C, strain CIN8 (second series), active compounds read low 0.978 | locus YER015W, strain faa2, active compounds read low 0.978 | locus YER016W, strain bim1, active compounds read low 0.98 | locus YER110C, active compounds read low 1.02 | locus YER111C, strain swi4, active compounds read low 0.969 | locus YER155C, strain BEM2 (second series), active compounds read low 0.967 | locus YER155C, strain BEM2, active compounds read low 1 | locus YER167W, strain BCK2, active compounds read low 1.02 | locus YFR010W, strain ubp6, active compounds read low 0.992 | locus YGL078C, strain dbp3, active compounds read low 0.994 | locus YGL086W, strain mad1, active compounds read low 1.01 | locus YGL167C, strain pmr1, active compounds read low 0.992 | locus YGL173C, strain kem1, active compounds read low 0.985 | locus YGL227W, strain vid30, active compounds read low 0.979 | locus YGL240W, strain doc1, active compounds read low 0.965 | locus YGL248W, strain PDE1, active compounds read low 1.01 | locus YGL253W, strain hxk2, active compounds read low 0.983 | locus YGR135W, strain pre9, active compounds read low 1.02 | locus YGR229C, strain SMI1, active compounds read low 0.998 | locus YGR252W, strain gcn5, active compounds read low 0.994 | locus YHR013C, strain ard1, active compounds read low 0.943 | locus YHR027C, strain rpn1, active compounds read low 0.994 | locus YHR030C, strain SLT2, active compounds read low 0.969 | locus YHR079C, strain IRE1 (second series), active compounds read low 1 | locus YHR079C, strain IRE1, active compounds read low 1 | locus YHR094C, strain hxt1, active compounds read low 1.01 | locus YHR129C, strain ARP1, active compounds read low 1.02 | locus YHR142W, strain chs7, active compounds read low 0.97 | locus YHR200W, strain rpn10, active compounds read low 1.02 | locus YIL066C, strain RNR3, active compounds read low 1.04 | locus YIL073C, strain SPO22, active compounds read low 1.02 | locus YIL125W, strain kgd1, active compounds read low 1.01 | locus YIR030C, strain dcg1, active compounds read low 1.02 | locus YJL092W, strain hpr5, active compounds read low 0.973 | locus YJL095W, strain BCK1 (second series), active compounds read low 0.995 | locus YJL095W, strain BCK1, active compounds read low 0.995 and 0.969 | locus YJL115W, strain asf1, active compounds read low 0.967 | locus YJL129C, strain trk1, active compounds read low 0.944 | locus YJL134W, strain LCB3, active compounds read low 1.01 | locus YJL154C, strain vps35, active compounds read low 0.981 | locus YJL164C, strain tpk1, active compounds read low 1.01 | locus YJL166W, strain qcr8, active compounds read low 0.99 | locus YJL168C, strain set2, active compounds read low 1.01 | locus YJL187C, strain SWE1 (second series), active compounds read low 1.01 | locus YJR043C, strain POL32, active compounds read low 1.03 | locus YJR066W, strain TOR1, active compounds read low 0.884 | locus YKL009W, strain mrt4, active compounds read low 0.959 | locus YKL068W, active compounds read low 0.998 | locus YKL085W, strain MDH1 (second series), active compounds read low 1.01 | locus YKL085W, strain MDH1, active compounds read low 1.01 | locus YKL160W, strain elf1, active compounds read low 0.987 | locus YKR001C, strain vps1, active compounds read low 0.992 | locus YKR026C, strain gcn3, active compounds read low 0.983 | locus YKR091W, strain srl3, active compounds read low 0.984 | locus YLL001W, strain dnm1, active compounds read low 0.973 | locus YLL026W, active compounds read low 0.978 | locus YLL041C, strain sdh2, active compounds read low 0.987 | locus YLR027C, strain aat2, active compounds read low 0.974 | locus YLR039C, strain RIC1, active compounds read low 0.908 | locus YLR058C, strain SHM2, active compounds read low 1.01 | locus YLR102C, strain apc9, active compounds read low 1 | locus YLR113W, strain HOG1, active compounds read low 1.01 | locus YLR221C, strain rsa3, active compounds read low 0.976 | locus YLR258W, strain gsy2, active compounds read low 0.996 | locus YLR262C, strain YPT6 (second series), active compounds read low 0.997 | locus YLR262C, strain YPT6, active compounds read low 0.754 | locus YLR268W, strain sec22, active compounds read low 1.03 | locus YLR320W, strain mms22, active compounds read low 0.988 | locus YLR342W, strain FKS1 (second series), active compounds read low 0.987 | locus YLR342W, strain FKS1, active compounds read low 0.982 | locus YLR357W, strain rsc2, active compounds read low 1.01 | locus YLR370C, strain arc18, active compounds read low 0.971 | locus YLR371W, strain rom2, active compounds read low 1.04 | locus YLR384C, strain iki3, active compounds read low 0.984 | locus YLR418C, strain cdc73, active compounds read low 1.04 | locus YML016C, strain PPZ1, active compounds read low 1.01 | locus YML032C, strain rad52, active compounds read low 1 | locus YML120C, strain ndi1, active compounds read low 0.982 | locus YML124C, strain tub3, active compounds read low 1.01 | locus YMR058W, strain fet3, active compounds read low 0.97 | locus YMR078C, strain ctf18, active compounds read low 1.01 | locus YMR125W, strain sto1, active compounds read low 0.986 | locus YMR129W, active compounds read low 0.986 | locus YMR205C, strain PFK2, active compounds read low 1 | locus YMR223W, strain ubp8, active compounds read low 1.01 | locus YMR231W, strain pep5, active compounds read low 0.975 | locus YMR307W, strain GAS1, active compounds read low 1.23 | locus YNL067W, strain RPL9B, active compounds read low 1.01 | locus YNL071W, strain lat1, active compounds read low 0.989 | locus YNL153C, strain GIM3, active compounds read low 1.03 | locus YNL183C, strain NPR1, active compounds read low 0.935 | locus YNL209W, strain ssb2, active compounds read low 0.985 | locus YNL233W, strain BNI4, active compounds read low 1.04 | locus YNL248C, strain rpa49, active compounds read low 0.977 | locus YNL250W, strain rad50, active compounds read low 1.04 | locus YNL271C, strain bni1, active compounds read low 1.02 | locus YNL298W, strain CLA4, active compounds read low 1 | locus YNL307C, strain MCK1, active compounds read low 1.02 | locus YNL322C, strain KRE1 (second series), active compounds read low 0.972 | locus YNL322C, strain KRE1, active compounds read low 1.01 | locus YNR049C, strain mso1, active compounds read low 0.96 | locus YNR052C, strain pop2, active compounds read low 1.03 | locus YOL006C, strain TOP1, active compounds read low 1.06 | locus YOL012C, strain htz1 0.933 | locus YOL147C, strain pex11, active compounds read low 1.02 | locus YOR001W, strain rrp6, active compounds read low 0.967 | locus YOR061W, strain CKA2, active compounds read low 1.04 | locus YOR069W, strain VPS5, active compounds read low 1.01 | locus YOR070C, strain gyp1, active compounds read low 1.01 | locus YOR080W, strain dia2, active compounds read low 0.964 | locus YOR083W, strain WHI5, active compounds read low 0.993 | locus YOR106W, strain vam3, active compounds read low 0.953 | locus YOR136W, strain idh2, active compounds read low 1 | locus YOR144C, strain elg1, active compounds read low 1.01 | locus YOR184W, strain ser1, active compounds read low 1.04 | locus YOR231W, strain MKK1, active compounds read low 0.955 | locus YOR265W, strain rbl2, active compounds read low 0.994 | locus YOR270C, strain vph1, active compounds read low 0.866 | locus YOR290C, strain snf2, active compounds read low 0.962 | locus YOR316C, strain cot1, active compounds read low 1 | locus YPL051W, strain arl3, active compounds read low 1 | locus YPL078C, strain atp4, active compounds read low 0.964 | locus YPL106C, strain sse1, active compounds read low 1.02 | locus YPL240C, strain hsp82, active compounds read low 0.988 | locus YPL256C, strain CLN2, active compounds read low 0.966 | locus YPR119W, strain clb2, active compounds read low 1 | locus YPR141C, strain kar3, active compounds read low 1.02 | locus YPR163C, strain tif3, active compounds read low 1.02 | locus YPR167C, strain met16, active compounds read low 1.01 | strain wtn01, active compounds read low 0.995
